Most compounds without a hit are left out; they make up all but 2.2% or so of the library.
ADAM10 inh = inhibitors of human ADAM10. O14672. recombinant ADAM10, EDANS/DABCYL FRET peptide cleavage, 3 h. inhibition, % at 7 µM. 370,000 compounds, 0.62% hits. AID 720582;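 active = inhibition above a per-campaign cutoff equal to the mean of compounds falling between control-based bounds plus 3 SD, cut at about 20% in these data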;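 also: 0% = DMSO wells while the 100% control is not disclosed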
Target sequence (O14672 214-748 limits assumed): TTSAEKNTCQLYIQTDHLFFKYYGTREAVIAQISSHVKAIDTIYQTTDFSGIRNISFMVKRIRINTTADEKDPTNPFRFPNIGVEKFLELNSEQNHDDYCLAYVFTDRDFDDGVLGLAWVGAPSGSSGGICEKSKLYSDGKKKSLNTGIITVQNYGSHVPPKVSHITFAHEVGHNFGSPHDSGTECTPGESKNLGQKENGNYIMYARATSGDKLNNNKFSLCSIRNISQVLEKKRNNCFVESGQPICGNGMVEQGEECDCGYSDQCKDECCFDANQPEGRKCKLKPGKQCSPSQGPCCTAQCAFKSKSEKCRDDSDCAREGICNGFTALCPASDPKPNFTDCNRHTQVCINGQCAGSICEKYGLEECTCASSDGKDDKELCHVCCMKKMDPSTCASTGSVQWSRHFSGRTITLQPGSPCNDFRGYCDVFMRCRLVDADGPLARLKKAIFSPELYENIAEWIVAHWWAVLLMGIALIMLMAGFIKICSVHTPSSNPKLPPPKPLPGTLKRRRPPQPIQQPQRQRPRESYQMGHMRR
KLK7 zymogen act = proKLK7 (human) activation, primary screen. P49862. purified proKLK7, EDANS-DABCYL substrate fluorescence; 100% is mature enzyme control, 0% vehicle. activation, % at 7 µM. 370,000 compounds, 0.9% hits. AID 652039;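 active = activation above the mean of all tested compounds plus 3 SD, computed per campaign excluding outliers beyond control limits, cut at about 13% in these data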
ADAM17 inh = inhibits human ADAM17; P78536; 370,000 compounds, 0.83% hits; recombinant ADAM17, EDANS/DABCYL FRET peptide cleavage; inhibition, % at 6.95 µM; AID 720648;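 active = inhibition above the mean of compounds lying between control limits plus 3 SD, set per campaign, cut at about 8.5% in these data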;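 also: 0% = DMSO-only wells as the low control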
GC-B act = GC-B (human) receptor activation; P20594; 370,000 compounds, 0.11% hits; activation, % at 10 µM; HEK293-GC-B cells, CNP EC30, cGMP TR-FRET; 0% at EC30 CNP, 100% saturating CNP;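 active = activation at 10 µM reaching about 35% in either raw or pattern-adjusted values, limit read from the data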
GC-A act = GC-A (human) enzyme activation; P16066; HEK293 GC-A cells, cGMP TR-FRET, EC30 ANP; 0% at EC30 ANP, 100% saturating ANP; activation, % at 10 µM; 370,000 compounds, 0.14% hits; AID 1671463; in the data active = activation above about 40%
KLK7 act conf = proKLK7 activation, confirmation. activation, % at 7 µM. AID 686949. shares compounds with KLK7 zymogen act. purified proKLK7, EDANS-DABCYL substrate fluorescence; scaled: vehicle 0, mature enzyme 100. 3,200 compounds, 68% hits;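 active = activation, as change over the incubation, above the mean of all tested compounds plus 3 SD, cut at about 13% in these data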
EDANS-DABCYL int = optically interferes with EDANS-DABCYL signal, flagging KLK7 hits. AID 686952. activation, % at 7 µM. shares compounds with KLK7 zymogen act. 3,200 compounds, 80% hits. EDANS-DABCYL substrate fluorescence interference, no enzyme, 4 h; solvent 0%, active enzyme control 100%;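 active = activation above the all-compound mean plus 3 SD, ignoring values outside control-based bounds, cut at about 4.8% in these data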;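 also: value is the 4 h activation minus the activation read at time zero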
K7 EDANS ctr = EDANS fluorescence interference in dose response, no enzyme; EC50, µM; EDANS-DABCYL peptide fluorescence interference; shares compounds with KLK7 zymogen act; 250 compounds, 20% hits;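 active = compounds that raise the fluorescence signal in this interference counterscreen, with EC50 at or below 10 µM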;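 also: intact quenched peptide substrate alone read at 355 nm excitation and 520 nm emission; signal is fluorescence gain from T0 to T4 after four hours at room temperature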
An asterisk follows results filed as active; i = inactive; . = no result given.

SMILES	ADAM10 inh	KLK7 zymogen act	ADAM17 inh	GC-B act	GC-A act	KLK7 act conf	EDANS-DABCYL int	others
CCCCNc1nccnc1-c1cccc(C=O)c1	-391.5	212.3*	-85.7	-4.6	-0.8	299.2*	289.0*
CCOC(=O)c1c(C)[nH]c(C)c1S(=O)(=O)NCCCN1CCOCC1	-0.4	0.6	-0.4	-2.8	3.2	.	.
CC(C)NCC(O)c1ccc(NS(C)(=O)=O)cc1 (configuration not stated)	-13.5	0.6	-7.0	-0.7	0.3	.	.
COc1cccc(-c2cnc3cccnn23)c1	i	46.1*	-351.4	-0.1	3.4	38.5*	44.7*
COC(=O)c1nc2nc(-c3cccs3)cc(C(F)(F)F)n2n1	i	204.8*	i	1.9	1.9	63.4*	66.9*
CN(C)c1ccc(/C=C/c2cccc[n+]2[O-])cc1	2.8	31.7*	2.8	-5.2	-4.5	215.6*	235.6*
CCOC(=O)COc1ccc2ccccc2c1/C=C/[N+](=O)[O-]	-13.0	0.0	-4.0	-5.8	0.2	.	.
COc1ccc(-c2ccnc3c(C#N)cnn23)cc1	i	59.8*	i	-3.3	5.8	68.8*	84.9*
COc1ccc(-c2ccc3c(n2)CCCN3Cc2ccccc2C(F)(F)F)cc1	i	18.5*	-332.7	-3.0	0.5	15.5*	12.7*	K7 EDANS ctr=i
CCNC(=O)COC(=O)COc1ccc(Cl)cc1C	-9.3	-0.6	-0.8	0.7	0.9	.	.
COc1ccccc1N1C(=O)S/C(=C\c2cc(C)n(C)c2C)C1=O	1.4	24.1*	0.9	8.0	4.4	31.7*	80.3*
COc1ccc(C2NC(=O)c3ccccc3N2)c(OC)c1OC (configuration not stated)	i	32.7*	i	0.7	4.0	45.2*	47.2*
COC(=O)[C@]12C[C@H](CC(=O)NCCCCc3ccccc3)C(=O)N(CCC3=CCCCC3)C1=C[C@H](C1CCCC1)O[C@@H]2C	1.9	-0.1	2.5	-4.2	-2.7	.	.
O=C(COC(=O)CCCNC(=O)c1ccc(Cl)cc1)NC1CC1	-5.7	13.9*	-8.8	-2.3	-0.2	-0.6	-1.2
COc1ccccc1-c1coc2c(CN3CCC(C)CC3)c(O)ccc2c1=O	i	56.6*	i	1.4	1.6	64.0*	63.3*
COc1ccc2nc(NC(=O)Nc3ccccc3)sc2c1	-2.4	-0.2	-3.5	-3.9	4.8	.	.
Cc1ncc(CO)c(/C=N/NC(=O)c2ccccc2Br)c1O	i	28.0*	-282.2	0.4	8.0	-88.2	-76.4
CC(C)CNc1cccc2c1S(=O)(=O)N(Cc1cn(Cc3cccc(F)c3)nn1)Cc1ccccc1O2	-14.5	-4.7	-2.4	2.9	0.5	.	.
COc1c2c(nc3occc13)C(CC=C(C)C)(OC)C(=O)C=C2 (configuration not stated)	7.2	0.4	-2.2	6.2	-2.8	.	.
C[C@H]1[C@@H](NCC2CCCCC2)CC[C@@]23CCCN2C(=O)CCC[C@@H]13	-1.3	.	-3.2	0.1	-0.2	.	.
Nc1ccccc1C(=O)Nc1nccs1	i	50.1*	i	2.5	3.1	13.9*	15.8*
CCN(C(=O)CSc1nnc(-c2cccnc2)n1Cc1ccco1)c1ccccc1C	-4.9	-0.1	-4.0	0.1	-0.5	.	.
CCN1CCCCC(NC(=O)c2cc(OC)c(OC)c(OC)c2)C1=O (configuration not stated)	2.9	0.2	4.4	8.3	2.7	.	.
COc1ccc(OC)c(-n2c(-c3ccc(C)cc3)n[nH]c2=S)c1	-5.5	0.5	-7.1	-4.4	-1.0	.	.
Cc1nn(-c2ccccc2)c2c1C(O)CC(C)(C)C2 (configuration not stated)	-5.5	-0.4	-4.7	1.5	4.3	.	.
SMILES	ADAM10 inh	KLK7 zymogen act	ADAM17 inh	GC-B act	GC-A act	KLK7 act conf	EDANS-DABCYL int	others
CCCCOC1(c2ccccc2)OC(=O)c2ccccc21 (configuration not stated)	-2.2	-0.1	-2.7	-2.6	-10.8	.	.
O=[N+]([O-])CC(c1ccccc1)c1c[nH]c2ccccc12 (configuration not stated)	-1.0	0.8	-3.2	0.1	6.6	.	.
CN(C(=O)Nc1ccc(F)cc1)[C@H]1C[C@H]2c3[nH]c4ccccc4c3CCN2C(=O)[C@H]1CO	-158.0	2.4	-39.2	-3.2	3.9	.	.
CN(C)CCNc1oc(/C=C/c2ccccc2)nc1C#N	i	97.8*	i	2.7	2.9	66.4*	69.5*
CCCOc1ccccc1N1C(=O)CC(N(O)c2ccccc2)C1=O (configuration not stated)	-5.9	47.1*	1.3	-2.3	5.0	29.1*	31.2*
CCC(C)N(C(=O)CNc1nnnn1-c1ccccc1)C(C)CC (configuration not stated)	-2.4	0.3	0.1	6.5	2.1	.	.
CC(=O)NN1C(=O)c2ccccc2NC1c1ccc(N(C)C)cc1 (configuration not stated)	i	7.9	-434.0	-3.6	-1.8	.	.
CN1CCN(Cc2c(O)c(Cl)cc3c(-c4ccccc4)cc(=O)oc23)CC1	-105.6	16.8*	-34.9	1.5	3.4	13.8*	11.5*
CCCc1cc(-c2[nH]ncc2-c2ccc(C(=O)OCC)o2)c(O)cc1O	-24.3	0.2	-12.2	-10.2	-7.8	.	.
COCCCNc1oc(/C=C/c2ccccc2)nc1C#N	i	43.5*	i	-7.9	3.2	56.9*	61.1*
CCOC(=O)C1CCN(C(=O)c2cc3c(=O)n4ccccc4nc3s2)CC1	i	42.0*	i	-1.8	6.3	68.4*	70.8*
COCCCNC(=O)C1CCN(C(=O)c2oc3cc4sc(N(C)C)nc4cc3c2C)CC1	-227.9	21.0*	-92.7	-3.5	5.0	-5.0	-4.5
C[C@H](O)[C@@H]1CN2CCc3c([nH]c4cccc(-c5ccccc5)c34)[C@@H]2C[C@@H]1N(C)C(=O)Nc1ccccc1	-49.8	-1.6	-14.0	-2.9	0.9	.	.
N#Cc1cnn2c(-c3ccccc3)ccnc12	-464.8	44.7*	-213.8	3.4	-2.2	58.5*	66.4*

Source: PubChem BioAssay
